Potency data for 26 molecules are collected here from PubChem BioAssay AID2110 (National Center for Advancing Translational Sciences (NCATS), 2009).

Several values for one entry are separate records, joined by “and”; a condition that tells them apart may be missing. Equal entries are not always repeated. Records with an inconclusive call do not appear. Entries that show only a call come without a potency. Activity calls are given as the source filed them. Calls come from the whole dose curve; as a rule, active = well fitted curve in either direction with a large enough effect; inconclusive = small, poorly fitted or top-dose-only effect; inactive = no such curve, though single readings can be large or run the other way.

This assay deals with Lysosomal alpha-glucosidase (Homo sapiens) (UniProt P10253). The experiment in a line: Confirmation of Inhibitors and Activators of Purified Human alpha-Glucosidase Using an Alternate Red Fluorescent Susbtrate. The conditions noted are these: purified enzyme, red fluorogenic substrate; series mostly up to 63.4 µM. An outline of the steps: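 Concentration series tested against 4 nM purified human enzyme, pH 5.0 citrate buffer with Tween-20; 400 uM resorufin glycoside substrate, 20 min room temperature, NaOH/glycine stop. Fluorescence normalized to no-enzyme and full-activity controls; Hill-equation AC50.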
Consider `CC(=O)N1CCN(S(=O)(=O)c2ccc3c(c2)CC(=O)N3)CC1`, for which the Potency was 14.9 µM [inhibitor] (active).

Take `CCCN1CNc2c(c(=O)[nH]c(=S)n2CCc2ccc(OC)c(OC)c2)C1`: the Potency was 2 µM (active).

Take `CC(=O)c1ccc(N2CCN(S(=O)(=O)c3ccc4c(c3)CC(C)N4C(C)=O)CC2)cc1` (stereo unspecified): the Potency result is “inactive”.

Consider `CCCN1CNc2c(c(=O)[nH]c(=S)n2CCc2cccc(Cl)c2)C1`, for which the Potency is 11.2 µM (active).

With `CCCN1CNc2c(c(=O)[nH]c(=S)n2CCc2ccc3c(c2)OCCO3)C1`, the Potency was 1.12 µM (active).

For the molecule `CCCN1CNc2c(c(=O)[nH]c(=S)n2CCc2cc(Cl)cc(Cl)c2)C1`, the Potency was 2 µM (active).

For the molecule `CCCN1CNc2c(c(=O)[nH]c(=S)n2CCC(C)C)C1`, the Potency entry was “inactive”.

As to `CC(O)[C@@H](O)[C@H]1CNc2nc(N)[nH]c(=O)c2N1` (stereo partly specified), the Potency result is “inactive”.

In the case of `CCCN1CNc2c(c(=O)[nH]c(=S)n2CCc2c(C)cccc2C)C1`, the Potency is 3.16 µM (active).

Take `CCCN1CNc2c(c(=O)[nH]c(=S)n2CCC)C1`: the Potency result is “inactive”.

As for `Cc1ccc(S(=O)(=O)N2CCN(C(=O)N(c3ccccc3)c3ccccc3)CC2)cc1`, the Potency result is “inactive”.

As to `CCCN1CNc2c(c(=O)[nH]c(=S)n2CCc2ccc(OCC)c(OCC)c2)C1`, the Potency was 1.78 µM (active).

`CCCN1CNc2c(c(=O)[nH]c(=S)n2CCc2ccc(C)cc2C)C1`: the Potency is 2.82 µM (active).

On to `CCCN1CNc2c(c(=O)[nH]c(=S)n2CCc2ccc(OC)cc2OC)C1`, for which the Potency is 2.51 µM (active).

With `COc1ccc(N2CCN(S(=O)(=O)c3ccc4c(c3)CC(=O)N4)CC2)cc1`, the Potency was 18.8 µM [inhibitor] (active).

For the molecule `OCC1NCC(O)C(O)C1O` (stereo unspecified), the Potency result is “inactive”.

Regarding `CCCN1CNc2c(c(=O)[nH]c(=S)n2CCc2ccc(C)cc2)C1`, the Potency was 11.2 µM (active).

For `CC(=O)c1ccc(N2CCN(S(=O)(=O)c3ccc4c(c3)CC(=O)N4)CC2)cc1`, the Potency was 919 nM [inhibitor] (active) and 1.06 µM [inhibitor] (active) and 1.3 µM [inhibitor] (active).

Regarding `COc1ccc(CCn2c(=S)[nH]c(=O)c3[nH]cnc32)cc1OC`, the Potency result was “inactive”.

Turning to `CCCCN1C[C@H](O)[C@@H](O)[C@H](O)[C@H]1CO`, the Potency entry was “inactive”.

Regarding `COc1ccc(CCn2c(=S)[nH]c(=O)c3nccnc32)cc1OC`, the Potency entry is “inactive”.

Take `COc1ccc(CCn2c3c(c(=O)[nH]c2=S)CN(C(C)C)CN3)cc1OC`: the Potency was 11.2 µM (active).

As for `CC(=O)c1ccc(N2CCN(S(=O)(=O)c3ccc(N4CCCC4=O)cc3)CC2)cc1`, the Potency result is “inactive”.

Take `Clc1ncc(C#Cc2ccccc2)c2ncncc12`: the Potency entry was “inactive”.

In the case of `COc1ccc(C#Cc2c[nH]c(=O)c3cncnc23)cc1OC`, the Potency entry is “inactive”.

On to `O=C1Cc2cc(S(=O)(=O)N3CCNCC3)ccc2N1`, for which the Potency entry is “inactive”.
